# Assay results as given in PubChem BioAssay (NCATS).
# Records with an inconclusive call do not appear. A call without a number means that no potency is given here. Calls of active or inactive are those of the source. Unless noted, the call rests on the fitted dose curve.
# Assays:
# [1] = Primary qHTS for Huh7 cytotoxicity: counterscreen for inhibitors of MERS-S pseudotyped particle cell entry (AID 1479147); settings: outcome: dose series up to 57.1 µM unless noted
# [2] = Primary qHTS for Vero E6 cytotoxicity: counterscreen for inhibitors of SARS-S pseudo-typed particle cell entry (AID 1479150); settings: outcome: dose series up to 57.1 µM unless noted
# [3] = Cytotoxicity counterscreen for inhibitors of SARS-CoV-2 cell entry (AID 1645845); settings: outcome: dose series up to 57.1 µM unless noted; further: nearly all actives have a fitted effect of over 50% in size; further: potency means the concentration at half of the fitted maximal effect
# Method in brief: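 Expi293F/hACE2 cells seeded overnight; cpd pin-transferred in DMSO, 1 h preincubation, + media, 48 h 37 C 5% CO2; ATPLite 1step luminescence; normalized to cells and no cells.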
# [4] = Primary qHTS to identify inhibitors of SARS-CoV-2 cell entry (AID 1645846); settings: SARS-CoV-2 pseudovirus cell entry assay, luminescence; activity change, negative = inhibition: at 57.1 µM (top of the series) unless noted; further: nearly all actives have a fitted effect of over 45% in size; further: potency means the concentration at half of the fitted maximal effect
# Method in brief: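 Data are normalized to wells receiving SARS-CoV-2-S pseudoparticles and those given bald particles. Entry signal was luciferase luminescence in stable hACE2 Expi293F cells, 48 hr post-infection, after 1 hr compound pretreatment.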
# [5] = VSVG counterscreen qHTS to identify inhibitors of SARS-CoV-2 cell entry (AID 1645847); further: nearly all actives have a fitted effect of over 65% in size; further: potency means the concentration at half of the fitted maximal effect
# Method in brief: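 Counterscreen using VSV-G (not spike) pseudotyped MLV particles on ACE2-expressing Expi293F cells after 1 h compound preincubation; infection ran 48 h at 37 °C. Data normalized to VSV-G PP and bald-PP wells.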
# [6] = Confirmatory qHTS for VERO E6 Cytotoxicity Assay: Counterscreen for SARS-CoV-2 CPE Assay (AID 1508605); further: nearly all actives have a fitted effect of over 60% in size; further: potency means the concentration at half of the fitted maximal effect
# [7] = Confirmatory qHTS to identify inhibitors of SARS-CoV-2 cell entry (AID 1645844); further: potency means the concentration at half of the fitted maximal effect; nearly all actives have a fitted effect of over 45% in size
# Method in brief: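 HEK293-ACE2 cells (Expi293F stably expressing human ACE2) were pretreated with compounds for 1 hr at 37C, then infected with MLV-based particles carrying Wuhan-Hu-1 spike (C-terminal 19-aa truncation). Luciferase luminescence read after 48 hr; normalized to spike PP (100%) and bald PP (0%).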
# [8] = Primary qHTS for inhibitors of MERS-S pseudo-typed particle cell entry (AID 1479149); settings: outcome: dose series up to 57.1 µM unless noted; further: nearly all actives have a fitted effect of over 60% in size; further: potency means the concentration at half of the fitted maximal effect
# [9] = qHTS Assay for Identifying Gametocytocidal Compounds (AID 743244; active means well fitted curve in the direction sought with a large enough effect; further: potency means the concentration at half of the fitted maximal effect); settings: P. falciparum 3D7 stage III-V gametocytes, alamarBlue, 72 h
# Method in brief: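 P. falciparum 3D7 stage III–V gametocytes (20,000 cells/well) were exposed to compounds for 72 h at 37 °C, 5% CO2. AlamarBlue was then added for 24 h; decreased resorufin fluorescence (Ex 525/Em 598 nm) indicated loss of viability.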
# [10] = Confirmatory qHTS for activators (rescue) of SARS-CoV-2 Cytopathic Effect (CPE) (AID 1508606); further: potency means the concentration at half of the fitted maximal effect; nearly all actives have a fitted effect of over 70% in size
smiles,measurement,setting,value
CCN1CCN(Cc2ccc(Nc3ncc(F)c(-c4cc(F)c5nc(C)n(C(C)C)c5c4)n3)nc2)CC1,Potency,[1],inactive
same,Potency,[2],inactive
same,Potency,[3],inactive
same,Potency,[4],10 µM (active)
same,Potency,[5],6.81 µM (active)
CC(CN(C)C)CN1c2ccccc2Sc2ccc(C(F)(F)F)cc21 (centres undefined),Potency,[1],inactive
same,Potency,[2],inactive
same,Potency,[6],inactive
same,Potency,[7],15.2 µM (active)
same,Potency,[3],inactive
same,Potency,[4],12.6 µM (active)
CC(C)[C@H]1C(=O)N[C@@H](CCCN=C(N)N)C(=O)NCC(=O)N[C@@H](CC(=O)O)C(=O)N[C@H](Cc2ccccc2)C(=O)N1C,Potency,[1],inactive
same,Potency,[2],inactive
same,Potency,[3],inactive
same,"activity change, negative = inhibition",[4],-11.5% [at 27.1 µM]
C[C@](C#N)(COc1cc(C#N)ccc1C(F)(F)F)NC(=O)c1ccc(SC(F)(F)F)cc1,Potency,[2],inactive
COC(=O)N[C@H](C(=O)N1CCC[C@H]1c1ncc(-c2ccc(-c3ccc(-c4cnc([C@@H]5CCCN5C(=O)[C@@H](NC(=O)OC)C(C)C)[nH]4)cc3)cc2)[nH]1)C(C)C,Potency,[1],inactive
same,Potency,[2],inactive
same,Potency,[3],39.8 µM (active)
same,Potency,[5],1.71 µM (active)
CC1(C)[C@@H](O[C@H]2O[C@H](C(=O)O)[C@@H](O)[C@H](O)[C@H]2O[C@@H]2O[C@H](C(=O)O)[C@@H](O)[C@H](O)[C@H]2O)CC[C@]2(C)[C@H]3C(=O)C=C4[C@@H]5C[C@@](C)(C(=O)O)CC[C@]5(C)CC[C@@]4(C)[C@]3(C)CC[C@@H]12,Potency,[8],inactive
same,Potency,[2],inactive
same,Potency,[3],inactive
CC(=O)Oc1cc(C)c(OC(C)=O)c2ccccc12,Potency,[2],inactive
same,Potency,[4],31.6 µM (active)
O=C(OC[C@H]1O[C@@H](OC(=O)c2cc(O)c(O)c(OC(=O)c3cc(O)c(O)c(O)c3)c2)[C@H](OC(=O)c2cc(O)c(O)c(OC(=O)c3cc(O)c(O)c(O)c3)c2)[C@@H](OC(=O)c2cc(O)c(O)c(OC(=O)c3cc(O)c(O)c(O)c3)c2)[C@@H]1OC(=O)c1cc(O)c(O)c(OC(=O)c2cc(O)c(O)c(O)c2)c1)c1cc(O)c(O)c(OC(=O)c2cc(O)c(O)c(O)c2)c1,Potency,[2],inactive
Cc1cc(/C=C/c2ccc3cc(N(C)C)ccc3[n+]2C)c(C)n1-c1ccccc1,Potency,[8],5.01 µM (active)
same,Potency,[4],1.78 µM (active)
COc1cc(N2CCC(N3CCN(C)CC3)CC2)ccc1Nc1ncc(Cl)c(Nc2ccccc2P(C)(C)=O)n1,Potency,[2],inactive
same,Potency,[7],4.82 µM (active)
same,Potency,[4],8.91 µM (active)
same,Potency,[5],inactive
O=C(/C=C/c1ccccc1)NC(NC(=S)Nc1cccc2cccnc12)C(Cl)(Cl)Cl (centres undefined),Potency,[6],inactive
Clc1cc(Cl)c(OCC#CI)cc1Cl,Potency,[8],inactive
CCN(CC)CCN(Cc1ccc(-c2ccc(C(F)(F)F)cc2)cc1)C(=O)Cn1c(SCc2ccc(F)cc2)nc(=O)c2c1CCC2,Potency,[6],10 µM (active)
CCN1/C(=C/C=C/C=C/c2sc3ccccc3[n+]2CC)Sc2ccccc21,Potency,[8],11.2 µM (active)
Cc1cc(-n2c(=O)[nH]c(=O)n(C)c2=O)ccc1Oc1ccc(S(=O)(=O)C(F)(F)F)cc1,Potency,[1],inactive
same,Potency,[4],17.8 µM (active)
CCCCC(=O)O[C@H]1CC[C@H]2[C@@H]3CCc4cc(O)ccc4[C@H]3CC[C@]12C,Potency,[1],inactive
same,Potency,[2],inactive
same,"activity change, negative = inhibition",[4],-64.3%
CCCCCCCCCCCCCC[n+]1ccc(C)cc1,Potency,[1],inactive
same,Potency,[3],5.62 µM (active)
NC(=O)c1cccc2cn(-c3ccc(C4CCCNC4)cc3)nc12 (centres undefined),Potency,[8],25.1 µM (active)
same,Potency,[2],inactive
COc1cc([C@@H]2c3cc4c(cc3[C@@H](O[C@@H]3O[C@@H]5CO[C@@H](C)O[C@H]5[C@H](O)[C@H]3O)[C@H]3COC(=O)[C@H]23)OCO4)cc(OC)c1OP(=O)(O)O,Potency,[1],inactive
same,Potency,[7],0.541 µM (active)
same,Potency,[3],inactive
same,Potency,[4],3.55 µM (active)
same,Potency,[5],0.482 µM (active)
Clc1ccc(CCCOCCCN2CCCCC2)cc1,Potency,[2],inactive
same,Potency,[3],inactive
O=C(CCCN1CCC(n2c(=S)[nH]c3ccccc32)CC1)c1ccc(F)cc1,Potency,[2],inactive
CC[C@@H](C(=O)O)[C@@H]1O[C@@H]([C@@H](C)[C@H](O)[C@H](C)C(=O)[C@H](CC)[C@H]2O[C@]3(C=C[C@@H](O)[C@]4(CC[C@@](C)([C@H]5CC[C@](O)(CC)[C@H](C)O5)O4)O3)[C@H](C)C[C@@H]2C)[C@@H](C)C[C@@H]1C,Potency,[9],0.316 µM (active)
same,Potency,[8],0.355 µM (active)
same,Potency,[2],inactive
same,Potency,[4],0.708 µM (active)
CCC(C)C(=O)OC12C(OC(C)=O)C(C)C3(O)C(C=C(CO)CC4(O)C(=O)C(C)=CC43)C1C2(C)C (centres undefined),Potency,[6],inactive
CCC1OC(=O)C(C)C(OC2CC(C)(OC)C(O)C(C)O2)C(C)C(OC2OC(C)CC(N(C)C)C2O)C(C)(O)CC(C)C2NC(COCCOC)OC(C2C)C1(C)O (centres undefined),Potency,[8],inactive
same,Potency,[2],inactive
same,Potency,[3],inactive
COc1ccc2c(c1)N(C[C@H](C)CN(C)C)c1ccccc1S2,Potency,[2],inactive
same,Potency,[6],inactive
same,Potency,[10],10 µM (active)
same,Potency,[3],inactive
same,Potency,[4],11.2 µM (active)
COc1cc2nc(N3CCCCC3)nc(NC3CCN(Cc4ccccc4)CC3)c2cc1OC,Potency,[6],10 µM (active)
CC1=CC(=C(c2ccc(N)cc2)c2ccc(N)cc2)C=CC1=N,Potency,[8],7.08 µM (active)
same,Potency,[3],8.91 µM (active)
same,Potency,[4],5.01 µM (active)
[2H]C([2H])([2H])C(O)([C@@H](C)/C=C/[C@@H](C)[C@H]1CC[C@H]2/C(=C/C=C3C[C@@H](O)C[C@H](O)C3)CCC[C@]12C)C([2H])([2H])[2H],Potency,[1],inactive
same,Potency,[2],inactive
same,Potency,[3],inactive
same,"activity change, negative = inhibition",[4],-60.1%
same,Potency,[5],3.83 µM (active)
Cc1[nH]c(/C=C2\C(=O)Nc3ccc(F)cc32)c(C)c1C(=O)NCCN1CCCC1,Potency,[2],inactive
same,Potency,[3],inactive
same,"activity change, negative = inhibition",[4],-9.79% [at 27.1 µM]
CCCN1C[C@@H](NS(=O)(=O)N(CC)CC)C[C@@H]2Cc3c(O)cccc3C[C@H]21,Potency,[2],inactive
